BoNT F protease: BoNT/F light chain protease inhibitors, primary screen, biochemical, flow cytometry, MLPCN library | Botulinum neurotoxin type F light chain protease (Clostridium botulinum) | Multiplex microsphere protease cleavage assay | inhibition, % at 10 µM | 0.22% of 360,000 active | AID 588497, 2011; in the data active means inhibition above about 35%, passing the limit was not always enough; inconclusive means no clear call, values can overlap the other calls; further: plate controls were buffer without enzyme for full effect and enzyme alone for no effect
Bead autofluor: counter-screen for toxin protease inhibitors: compound fluorescence; compound autofluorescence counterscreen, microsphere flow cytometry; hits give high values; fluorescence intensity (concentration not given with the values); 3.1% of 360,000 active; AID 624483; in the data active means fluorescence intensity above about 16000; inconclusive means no clear call, values can overlap the other calls
MazEF act: activators of E. coli MazEF toxin-antitoxin RNase, primary screen, biochemical, fluorescence, uHTS | Endoribonuclease toxin MazF (Escherichia coli (strain K12)), P0AE70 | FAM/BHQ RNA-DNA oligo cleavage fluorescence, 5 h | activation, % at 20 µM | 0.32% of 350,000 active; in the data active means activation above about 50%
Target sequence (P0AE70 whole entry, looked up): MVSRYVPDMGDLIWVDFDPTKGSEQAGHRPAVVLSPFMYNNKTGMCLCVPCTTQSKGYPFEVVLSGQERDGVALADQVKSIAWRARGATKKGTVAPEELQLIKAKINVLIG
VHR inh abs: VHR1 phosphatase inhibitors, primary screen, biochemical, absorbance, uHTS; Dual specificity protein phosphatase 3 (Homo sapiens), P51452; recombinant VHR phosphatase, pNPP absorbance; inhibition, % at 13.3 µM; 0.52% of 290,000 active; AID 1654, 2009; in the data active means inhibition above about 50%
Target sequence (P51452 whole entry, looked up): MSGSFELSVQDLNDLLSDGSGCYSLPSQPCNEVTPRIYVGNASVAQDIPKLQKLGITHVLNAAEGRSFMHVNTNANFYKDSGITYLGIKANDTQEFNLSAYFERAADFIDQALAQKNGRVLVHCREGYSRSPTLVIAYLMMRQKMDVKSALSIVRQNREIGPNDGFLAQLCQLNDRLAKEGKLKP
Anthrax LF prot: Bacillus anthracis LF protease inhibitors, primary screen, biochemical, multiplex microsphere, MLPCN library; 0.12% of 360,000 active; inhibition, % at 10 µM; AID 588501, 2011; multiplex microsphere protease cleavage assay; Lethal factor (Bacillus anthracis), P15917; further: plate controls were buffer without enzyme for full effect and enzyme alone for no effect
BoNT A protease: BoNT/A light chain protease inhibitors, primary screen, biochemical, flow cytometry, MLPCN library | multiplex microsphere protease substrate cleavage | inhibition, % at 10 µM | 0.17% of 360,000 active; further: plate controls were buffer without enzyme for full effect and enzyme alone for no effect
An asterisk follows results filed as active; i = inactive; ? = inconclusive; · = no result shown. Only some compounds are listed: those with a hit (about 4.1% of all), similar ones and a draw of the others. Unless noted, no stated cut-off is given here; in the data, active means inhibition above about 30%; inconclusive means no clear call, values can overlap the other calls; inactive means below that.

SMILES | BoNT F protease | Bead autofluor | MazEF act | VHR inh abs | Anthrax LF prot | BoNT A protease
CSc1nc(SCC(=O)NC(c2ccccc2)c2ccccc2)c2c3c(sc2n1)CN(C)CC3 | -3.6 | 16363* | -3.6 | 45.1 | 4.8 | 3.6
CCN(CC)c1ccc(/C=C2\CCC(/C=C(\C#N)C(=O)Nc3ccccc3F)=C2N2CCOCC2)cc1 | -18.3 | 3080 | 44.2 | 12.6 | 9.1 | 39.8*
CSc1ncnc2[nH]ccc12 | 0.5 | 3515 | -0.5 | · | -4.6 | 0.1
C=CCn1c(NCCc2ccccc2)nc2c1c(=O)n(C)c(=O)n2C | -1.5 | 2913 | -4.1 | 9.6 | -4.2 | -0.9
O=C(NCc1ccco1)c1ccccc1Br | -1.7 | 8753 | 3.7 | -3.9 | 5.0 | -0.1
O=C(Nc1ccc2c(c1)C(=O)N(c1ccccc1)C2=O)C1CCCO1 (stereo not drawn) | -0.3 | 21610* | 2.2 | 16.1 | -5.0 | ?
Cc1cccc(NC(=O)c2sc3nc(-c4ccc(F)cc4)cn3c2C)n1 | 1.4 | 19776* | -56.1 | 6.2 | -0.8 | ?
O=C(c1ccccc1)N1CCN(c2ccccc2)CC1 | -5.6 | 2922 | 4.1 | · | -0.5 | -0.5
COc1ccc(NC(=O)C2CC(c3ccc(Cl)cc3)=NO2)cc1OC (stereo not drawn) | -18.5 | 4070 | -1.8 | -6.8 | 6.0 | 1.2
c1ccc(-c2noc(CN3CCN(c4ccccc4)CC3)n2)cc1 | 0.0 | 5649 | -1.3 | 12.4 | 0.8 | -0.4
Cc1cc(C)n2nc(SCc3c(F)cccc3Cl)nc2n1 | 0.5 | 2833 | -0.5 | 6.9 | 17.6 | 1.2
CC(=O)c1cccc(NC(=O)c2ccc3c(c2)C(=O)N(Cc2cccnc2)C3=O)c1 | -7.6 | 4950 | 4.2 | 10.5 | -1.3 | -0.8
O=C(O)CCC(=O)CCC(=O)c1ccccc1 | -3.0 | 23543* | 14.0 | 13.0 | -1.8 | ?
C/C(N)=C(/C#N)C(=O)CSc1nnnn1-c1ccc(C)cc1C | 12.8 | 19626* | -5.3 | 21.1 | -15.7 | 8.4
CCOc1ccc(NC(=O)COc2ccc(-n3cnnn3)cc2)cc1 | ? | 5638 | 0.8 | · | ? | ?
Cc1ccc(N2CC(C(=O)Oc3cccc(N4C(=O)CCC4=O)c3)CC2=O)cc1 (stereo not drawn) | -4.0 | 21129* | 5.5 | 5.6 | -2.9 | -1.5
Cc1nn(-c2ccccc2[N+](=O)[O-])c(=O)c2ccccc12 | 1.4 | 4554 | -3.3 | 17.4 | -3.2 | -0.7
COc1ccc(NC(=O)c2ccc(C(=O)Nc3ccc(OC)cc3OC)cc2)c(OC)c1 | -2.0 | 2009 | -9.2 | 3.3 | 2.7 | 0.3
Cc1cccc(-n2nc3c(c2NC(=O)c2ccco2)CSC3)c1C | 1.7 | 20718* | 4.8 | 17.1 | -3.4 | 0.0
O=C(O)C1CCCN(S(=O)(=O)Cc2ccccc2)C1 (stereo not drawn) | 6.4 | 3611 | -4.9 | 35.4 | -11.6 | 1.2
CC1C(=NO)C(C)C(c2ccccc2)NC1c1ccccc1 (stereo not drawn) | -2.4 | 22855* | -2.5 | 24.3 | -1.0 | ?
CCCCCNC(=O)c1cc(S(=O)(=O)N2CCCCC2)ccc1F | 4.9 | 23121* | 1.0 | 3.5 | -3.1 | ?
CC12CC3(C)CC(C)(C1)CC(C(=O)NC1=NCCS1)(C2)C3 | -18.1 | 23810* | -8.2 | · | -2.6 | ?
Cc1ccc(S(=O)(=O)N2CCN(c3ncnc4sccc34)CC2)cc1 | -0.4 | 5582 | 1.7 | 0.3 | 3.6 | -0.3
CCn1c(SCC(=O)NCc2ccco2)nc2c1c(=O)n(C)c(=O)n2C | -1.8 | 11516 | 8.3 | 32.7 | -1.1 | -0.7
SMILES | BoNT F protease | Bead autofluor | MazEF act | VHR inh abs | Anthrax LF prot | BoNT A protease
O=C(CC1COc2ccccc2O1)NC1CCCCC1 (stereo not drawn) | -4.9 | 2415 | 4.2 | 21.9 | 0.5 | -1.2
NS(=O)(=O)c1ccc(CCNC(=O)c2cccnc2)cc1 | -4.9 | 20577* | -0.3 | 35.2 | -3.7 | -2.3
Cc1cccc(-n2c(=O)c(C#N)cc3c(=O)n4ccccc4nc32)c1 | 1.0 | 20190* | 5.7 | -6.6 | -0.3 | ?
CC(C)N1C(=O)C(=O)N(CC(=O)N2c3ccccc3CC2C)C1=O (stereo not drawn) | 4.8 | 3300 | -2.0 | · | -5.8 | 0.2
COc1ccc(-n2nnnc2SCC(=O)Nc2nnn(C)n2)cc1 | 0.5 | 22244* | 6.8 | 39.1 | -2.1 | 1.9
O=C1OCC(c2ccc(Cl)s2)=C1c1ccccc1[N+](=O)[O-] | ? | 4123 | -24.5 | 27.4 | -6.6 | -2.8
CC(C)NC(=O)c1cccc(Cn2cc(Cl)cn2)c1 | 2.6 | 22543* | 4.9 | 24.5 | -1.6 | 0.6
Cc1[nH]nc2c1C(c1ccco1)C(C#N)=C(N)O2 (stereo not drawn) | -5.5 | 1949 | 2.8 | 29.7 | 1.0 | 0.2
COc1ccccc1NC(=O)COC(=O)c1[nH]c(=O)[nH]c(=O)c1N | 3.1 | 3759 | -23.6 | · | -3.6 | 0.7
COc1ccc(CN(C)C(=O)c2oc3ccccc3c2CSC)cc1F | -9.5 | 3401 | 5.6 | 8.0 | 7.6 | -1.8
C/C(N)=C(/C#N)C(=O)CSc1nc2cc(Cl)ccc2s1 | -4.7 | 24839* | -13.1 | 12.7 | 1.2 | ?
Cc1ncsc1C(=O)NCc1ccc(N2CCCC2=O)cc1 | 3.0 | 16227* | -0.4 | 0.2 | -2.4 | 0.4
Cc1cccc(-c2ccc3[nH]c4c(c3c2)CCN2C[C@@H]([C@H](C)OC(=O)Nc3ccccc3C)[C@@H](N(C)C(=O)Nc3ccccc3C)C[C@@H]42)c1 | -8.2 | 5614 | -46.8 | · | 1.9 | 1.1
Nc1nc(=S)ss1 | 6.1 | 2994 | 0.9 | · | -7.5 | -0.2
CC(=O)NN1C(=O)c2ccc3c4c(ccc(c24)C1=O)C(=O)N(NC(C)=O)C3=O | · | · | 69.4* | 25.0 | · | ·
c1ccc(-c2ccc(C3=Nn4c(nnc4-c4cc(-c5ccccc5)n[nH]4)SC3)cc2)cc1 | 2.2 | 18459* | -72.7 | 13.9 | 3.2 | 3.4
O=C1C2CC=C(Cl)CC2C(=O)N1CCC[n+]1ccccc1 (stereo not drawn) | 1.7 | 19255* | -7.4 | 9.6 | -1.0 | ?
CCn1c(COc2cccc(OC)c2)nnc1SCC(=O)Nc1cc(OC)ccc1OC | -3.6 | 23149* | 3.1 | 1.5 | -9.7 | -1.7
COc1ccc(NC(=O)C2CC(c3ccc(OC)c(OC)c3)=NO2)cc1OC (stereo not drawn) | -21.8 | 10820 | 3.9 | 18.6 | -7.9 | 0.7
CCOC(=O)C1(C)CCN1C(=O)c1ccc(OC)c(OC)c1 (stereo not drawn) | 1.2 | 3619 | · | · | -1.1 | -0.4
Cc1cc(=O)[nH]c(SCCCOc2ccc(F)cc2)n1 | -0.9 | 23808* | -6.0 | -6.6 | 1.1 | -0.1
CCN(CC)S(=O)(=O)c1cc(NC(=O)COC(=O)CCc2nc3ccccc3s2)ccc1C | -1.0 | 22825* | -10.5 | -7.0 | -4.9 | ?
CCN1CCN(C(=O)CN(Cc2ccccc2)S(C)(=O)=O)CC1 | 4.2 | 3460 | 6.1 | -8.3 | -2.8 | -0.6

Bioassay records: PubChem, several laboratories
